Measurements from PubChem BioAssay (NCI).
Compounds without any hit were thinned out: in the full panel of roughly 79,000, 15% have a hit. The source made the active and inactive calls. Cut-off read from the data, not from the text of the source: active = growth inhibition above about 70%; inactive = the rest.

What was measured:
[1] = NCI Yeast Anticancer Drug Screen. Data for the wt2 strain (AID 169);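 note: 0% = growth of vehicle-treated yeast cultures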; settings: S. cerevisiae wt2 strain growth inhibition, active compounds read high
Method in brief: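 Yeast cells were exposed to test compounds, and growth inhibition was measured relative to vehicle-treated controls.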

[2] = NCI Yeast Anticancer Drug Screen. Data for the mlh1 strain (AID 171);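 note: 0% = growth of vehicle-treated control cultures of the same strain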; settings: S. cerevisiae mlh1 strain growth inhibition, active compounds read high
Method in brief: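 Yeast carrying a defined genetic alteration in DNA damage repair or cell cycle control were exposed to test compounds. Growth inhibition was measured relative to vehicle-treated controls.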

[3] = NCI Yeast Anticancer Drug Screen. Data for the mlh1 rad18 strain (AID 175); settings: S. cerevisiae mlh1 rad18 strain growth inhibition, active compounds read high
Method in brief: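 Growth inhibition of the yeast strain was measured after compound exposure and expressed relative to vehicle-treated controls. The strain carries defined defects in DNA damage repair.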

[4] = NCI Yeast Anticancer Drug Screen. Data for the rad18 strain (AID 177); settings: S. cerevisiae rad18 mutant growth inhibition, active compounds read high
Method in brief: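 Yeast carrying a defined DNA damage repair alteration were exposed to compounds. Growth inhibition was expressed relative to vehicle-treated controls.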

[5] = NCI Yeast Anticancer Drug Screen. Data for the rad52 strain (AID 147);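 note: 0% = growth of vehicle-treated control cultures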; settings: S. cerevisiae rad52 mutant growth inhibition, active compounds read high
Method in brief: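 Yeast strain carrying a DNA damage repair alteration was exposed to test compounds. Growth inhibition was measured relative to vehicle-treated controls.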

[6] = NCI Yeast Anticancer Drug Screen. Data for the wt1 strain (AID 149);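 note: 0% = growth of vehicle-treated wt1 cultures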; settings: S. cerevisiae wt1 strain (SPY 50644) growth inhibition, active compounds read high
Method in brief: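 Growth inhibition read against vehicle controls after compound exposure of the wt1 yeast strain.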

[7] = NCI Yeast Anticancer Drug Screen. Data for the rad50EPP+ strain (AID 151);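 note: 0% = growth of vehicle-treated control cultures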; settings: S. cerevisiae rad50 mutant strain, active compounds read high
Method in brief: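 Yeast strain carrying rad50 alteration (rad50EPP+) exposed to compounds; growth inhibition measured relative to vehicle-treated controls.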

[8] = NCI Yeast Anticancer Drug Screen. Data for the mgt1 strain (AID 153); settings: S. cerevisiae mgt1 mutant growth inhibition, active compounds read high
Method in brief: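 Yeast mgt1 strain (DNA repair/cell-cycle alteration panel) exposed to compounds; growth inhibition measured relative to vehicle-treated controls.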

[9] = NCI Yeast Anticancer Drug Screen. Data for the rad50 strain (AID 155);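 note: 0% = growth of vehicle-only cultures of the same strain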; settings: S. cerevisiae rad50 strain growth inhibition, active compounds read high
Method in brief: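 Readout: growth inhibition relative to vehicle-treated cultures. Compound exposure was carried out in a genetically defined yeast strain deficient in DNA damage repair.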

[10] = NCI Yeast Anticancer Drug Screen. Data for the mec2-1 strain (AID 157); settings: S. cerevisiae mec2-1 strain, active compounds read high
Method in brief: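 mec2-1 yeast strain, carrying an alteration in DNA damage repair or cell cycle control, was exposed to compounds; growth inhibition was measured relative to vehicle-treated controls.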

[11] = NCI Yeast Anticancer Drug Screen. Data for the rad14 strain (AID 159);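 note: 0% = growth of vehicle-treated control cultures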; settings: S. cerevisiae rad14 strain growth inhibition, active compounds read high
Method in brief: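 Growth inhibition vs vehicle controls; genetically altered yeast strain (DNA damage repair defect) treated with test compounds.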

[12] = NCI Yeast Anticancer Drug Screen. Data for the sgs1 mgt1 strain (AID 161);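 note: 0% = growth of cultures given vehicle only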; settings: S. cerevisiae sgs1 mgt1 strain, active compounds read high
Method in brief: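 Percent growth inhibition was derived by comparing compound-exposed mutant yeast with vehicle-exposed cultures. The strain carries alterations in DNA damage repair.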

[13] = NCI Yeast Anticancer Drug Screen. Data for the CLN2oe strain (AID 163);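 note: 0% = growth of vehicle-only control cultures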; settings: S. cerevisiae CLN2oe strain, active compounds read high
Method in brief: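 Yeast cells carrying a defined cell-cycle control alteration were exposed to test compounds. Growth inhibition was scored against vehicle-treated control cultures.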

[14] = NCI Yeast Anticancer Drug Screen. Data for the cln2 rad14 strain (AID 165);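 note: 0% = growth equal to vehicle treated cultures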; settings: S. cerevisiae cln2 rad14 strain, active compounds read high
Method in brief: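 Yeast carrying cln2 and rad14 alterations (cell cycle control and DNA damage repair) were exposed to compounds. Growth inhibition was measured against vehicle-treated controls.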

[15] = NCI Yeast Anticancer Drug Screen. Data for the bub3 strain (AID 167); settings: S. cerevisiae bub3 mutant strain, active compounds read high
Method in brief: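 Readout: yeast growth inhibition, expressed relative to vehicle-only wells. The test organism is a mutant strain from a panel with lesions in DNA repair or checkpoint genes.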

[16] = NCI Yeast Anticancer Drug Screen. Data for the sgs1 strain (AID 173);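 note: 0% = growth of vehicle-only control cultures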; settings: S. cerevisiae sgs1 mutant, active compounds read high
Method in brief: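 Yeast mutant strains carrying defined defects in DNA damage repair or cell cycle control were exposed to test compounds. Growth inhibition was scored against vehicle-treated controls.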

[17] = at 5.0 µM (retest, dose inferred, filed as 0.5)
[18] = at 50.0 µM (retest, dose inferred, filed as 5.0)

Measured: growth inhibition

CN(C)N=Nc1ccc(N(C)C)cc1
active: [3]; [18] 77% | [3]; at 50.0 µM 70.3%
inactive: [1]; at 1.2 µM -1% | [1]; at 3.7 µM -1% | [1]; at 11.0 µM 0% | [1]; at 33.0 µM 2% | [1]; at 100.0 µM 13% | [2]; at 1.2 µM -2% | [2]; at 3.7 µM -3% | [2]; at 11.0 µM 1% | [2]; at 33.0 µM 3% | [2]; at 100.0 µM 10% | [3]; [17] 23% | [4]; at 1.2 µM 1% | [4]; at 3.7 µM 1% | [4]; at 11.0 µM -15% | [4]; at 33.0 µM 11% | [4]; at 100.0 µM 29%

Nc1cc2c(cc1N)-c1ccccc1C2=O
active: [5]; at 100.0 µM 87% | [7]; at 100.0 µM 70% | [8]; at 100.0 µM 95% | [9]; at 50.0 µM 71.4% | [9]; at 100.0 µM 92% | [10]; at 100.0 µM 70% | [11]; at 100.0 µM 97% | [2]; at 100.0 µM 86% | [16]; at 100.0 µM 74% | [4]; at 100.0 µM 93%
inactive: [5]; at 1.2 µM -3% | [5]; at 3.7 µM -3% | [5]; at 11.0 µM 2% | [5]; at 33.0 µM 23% | [6]; at 1.2 µM -2% | [6]; at 3.7 µM -3% | [6]; at 11.0 µM -4% | [6]; at 33.0 µM 3% | [6]; at 100.0 µM 36% | [7]; at 1.2 µM 1% | [7]; at 3.7 µM 9% | [7]; at 11.0 µM 18% | [7]; at 33.0 µM 31% | [8]; at 1.2 µM -3% | [8]; at 3.7 µM -2% | [8]; at 11.0 µM -2% | [8]; at 33.0 µM 1% | [9]; at 1.2 µM 0% | [9]; at 3.7 µM -57% | [9]; [17] 4% | [9]; at 11.0 µM 19% | [9]; at 33.0 µM 37% | [9]; [18] 67% | [10]; at 1.2 µM -2% | [10]; at 3.7 µM -4% | [10]; [17] 0% | [10]; at 11.0 µM -1% | [10]; at 33.0 µM 9% | [10]; [18] 23% | [10]; at 50.0 µM 39% | [11]; at 1.2 µM -1% | [11]; at 3.7 µM 3% | [11]; at 11.0 µM 8% | [11]; at 33.0 µM 26% | [12]; [17] -8% | [12]; [18] 17% | [12]; at 50.0 µM -11.9% | [13]; at 1.2 µM -3% | [13]; at 3.7 µM 0% | [13]; at 11.0 µM 2% | [13]; at 33.0 µM 2% | [13]; at 100.0 µM 13% | [14]; [17] -10% | [14]; [18] 15% | [14]; at 50.0 µM -0.1% | [15]; at 1.2 µM -2% | [15]; at 3.7 µM 1% | [15]; [17] 0% | [15]; at 11.0 µM 0% | [15]; at 33.0 µM 4% | [15]; [18] 49% | [15]; at 50.0 µM 45.1% | [15]; at 100.0 µM 65% | [1]; at 1.2 µM -3% | [1]; at 3.7 µM 6% | [1]; at 11.0 µM -2% | [1]; at 33.0 µM 1% | [1]; at 100.0 µM 41% | [2]; at 1.2 µM -1% | [2]; at 3.7 µM -2% | [2]; at 11.0 µM -2% | [2]; at 33.0 µM 2% | [16]; at 1.2 µM -3% | [16]; at 3.7 µM -3% | [16]; at 11.0 µM -1% | [16]; at 33.0 µM 6% | [3]; [17] 0% | [3]; [18] 57% | [3]; at 50.0 µM 68.7% | [4]; at 1.2 µM -3% | [4]; at 3.7 µM 1% | [4]; at 11.0 µM 5% | [4]; at 33.0 µM 21%
